Bead autofluor = counter-screen for toxin protease inhibitors: compound fluorescence | compound autofluorescence counterscreen, microsphere flow cytometry; active compounds read high | fluorescence intensity (concentration not given with the values) | 3.1% of 360,000 active | AID 624483; in the data active = fluorescence intensity above about 16000; inconclusive = no clear call, values can overlap the other calls
3CLpro inhibitor = SARS-CoV 3CLpro protease inhibition; recombinant SARS-CoV 3CLpro, quenched FRET peptide cleavage; inhibition, % at 6 µM; 0.14% of 290,000 active; AID 1706; in the data active = inhibition above about 12%
BoNT-A LC inh2 = blocks Botulinum neurotoxin A light chain protease | multiplex microsphere protease substrate cleavage, flow cytometry | inhibition, % at 10 µM | 0.17% of 360,000 active; note: plate controls were buffer without enzyme for full effect and enzyme alone for no effect
Anthrax LF inh2 = anthrax lethal factor protease inhibition. inhibition, % at 10 µM. AID 588501. 0.12% of 360,000 active. multiplex microsphere protease cleavage assay, LF; note: plate controls were buffer without enzyme for full effect and enzyme alone for no effect
Target sequence (P15917 whole entry, looked up): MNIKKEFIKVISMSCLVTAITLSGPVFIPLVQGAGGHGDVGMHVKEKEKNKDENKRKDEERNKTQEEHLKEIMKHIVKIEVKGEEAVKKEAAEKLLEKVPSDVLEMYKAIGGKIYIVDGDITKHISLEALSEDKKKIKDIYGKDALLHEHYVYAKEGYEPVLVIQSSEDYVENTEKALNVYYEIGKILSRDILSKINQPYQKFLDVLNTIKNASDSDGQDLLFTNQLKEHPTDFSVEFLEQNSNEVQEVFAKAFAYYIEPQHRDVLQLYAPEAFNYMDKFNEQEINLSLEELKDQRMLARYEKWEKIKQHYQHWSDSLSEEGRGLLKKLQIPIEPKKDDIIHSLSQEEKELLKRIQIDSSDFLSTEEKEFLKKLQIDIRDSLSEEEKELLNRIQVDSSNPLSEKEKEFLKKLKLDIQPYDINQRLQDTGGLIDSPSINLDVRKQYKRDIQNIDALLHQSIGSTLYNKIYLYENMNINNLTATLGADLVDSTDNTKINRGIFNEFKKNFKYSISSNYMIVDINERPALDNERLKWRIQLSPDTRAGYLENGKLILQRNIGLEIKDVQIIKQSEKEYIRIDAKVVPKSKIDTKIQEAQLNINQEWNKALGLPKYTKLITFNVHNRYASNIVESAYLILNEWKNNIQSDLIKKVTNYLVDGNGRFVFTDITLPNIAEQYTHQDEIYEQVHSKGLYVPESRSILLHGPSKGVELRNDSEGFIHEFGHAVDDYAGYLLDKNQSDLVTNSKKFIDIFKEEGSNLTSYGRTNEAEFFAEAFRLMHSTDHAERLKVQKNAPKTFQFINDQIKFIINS
CCHF vOTU inh = CCHFV vOTU protease inhibition; Pep-AMC fluorescence; inhibition, % at 11.5 µM; 0.55% of 370,000 active; in the data active = inhibition above about 30%; note: 0% = vehicle wells with enzyme and 100% = no enzyme wells
BoNT F protease = blocks Botulinum neurotoxin F light chain protease | Multiplex microsphere protease cleavage assay, flow cytometry | inhibition, % at 10 µM | 0.22% of 360,000 active; in the data active = inhibition above about 35%, passing the limit was not always enough; inconclusive = no clear call, values can overlap the other calls; note: plate controls were buffer without enzyme for full effect and enzyme alone for no effect
Numbers without * were called inactive. Shown are actives, neighbours in structure and some others; about 3.9% of the full set was active somewhere. Cut-off read from the data, not from the text of the source, unless noted: active = inhibition above about 30%; inconclusive = no clear call, values can overlap the other calls; inactive = below that.

For CC(C)COc1ccc(-c2nnc(-c3ccco3)o2)cc1 the results were Bead autofluor 17184*, 3CLpro inhibitor 0, BoNT-A LC inh2 -3, Anthrax LF inh2 -2, CCHF vOTU inh 8 and BoNT F protease -6.
CC(C)CO/C(=N/S(=O)(=O)c1ccccc1)c1ccccc1 was read as Bead autofluor 21474*, 3CLpro inhibitor -4, BoNT-A LC inh2 -1, Anthrax LF inh2 -3, CCHF vOTU inh 2 and BoNT F protease -3.
CCCCn1c(O)c(C(C)=NCCCN(CC)CC)c(=O)[nH]c1=O was read as Bead autofluor 23379*, 3CLpro inhibitor -7, BoNT-A LC inh2 0, Anthrax LF inh2 -3, CCHF vOTU inh -7 and BoNT F protease -4.
CCOC(=O)[C@@H]1CSCCS(=O)(=O)N1Cc1ccccc1 was read as CCHF vOTU inh 0.
CCCn1cnnc1CNC(=O)[C@@H](Cc1ccccc1)NC(=O)[C@H]1O[C@@H](n2ccc(=O)[nH]c2=O)[C@H](O)[C@@H]1O was read as CCHF vOTU inh 16.
Screening CCOC(=O)c1sc(-c2ccccc2)cc1N returned Bead autofluor 9248, 3CLpro inhibitor 1, BoNT-A LC inh2 0, Anthrax LF inh2 -13, CCHF vOTU inh -2 and BoNT F protease -10.
Screening CCN(CC)S(=O)(=O)c1ccc(-c2nnc(SCC(=O)N3CCOCC3)o2)cc1 returned Bead autofluor 10108, 3CLpro inhibitor 3, BoNT-A LC inh2 0, Anthrax LF inh2 -1, CCHF vOTU inh 5 and BoNT F protease 1.
CC(C)C1N=C(NC(=O)OCc2ccccc2)NC1=O (centres undefined) (tested in a mixture with another compound) was read as CCHF vOTU inh 13.
O=C(Nc1ccccc1N1CCCCC1)c1cccs1 was read as Bead autofluor 24609*, 3CLpro inhibitor -1, BoNT-A LC inh2 -3, Anthrax LF inh2 -3, CCHF vOTU inh 8 and BoNT F protease -5.
Cc1ccccc1OC1C(=O)N(Cc2ccc3c(c2)OCO3)C1c1sccc1C (centres undefined) was read as Bead autofluor 22460*, 3CLpro inhibitor -4, BoNT-A LC inh2 inconclusive, Anthrax LF inh2 -3, CCHF vOTU inh -7 and BoNT F protease 4.
Screening CCN(CC)S(=O)(=O)c1ccc(C(=O)NCc2n[nH]c(=S)n2Cc2ccccc2)cc1 returned Bead autofluor 21413*, 3CLpro inhibitor 5, BoNT-A LC inh2 2, Anthrax LF inh2 0 and BoNT F protease 2.
Screening CCCCOC(=O)Nc1cccc(C(C)=O)c1 returned Bead autofluor 16653*, 3CLpro inhibitor -3, BoNT-A LC inh2 0, Anthrax LF inh2 -3, CCHF vOTU inh -2 and BoNT F protease -2.
`COc1nn(CC(=O)N2N=C(C(F)F)CC2(O)C(F)F)cc1[N+](=O)[O-]` (centres undefined) gave Bead autofluor 23495*, 3CLpro inhibitor -1, BoNT-A LC inh2 -3, Anthrax LF inh2 -3, CCHF vOTU inh -2 and BoNT F protease -4.
`CC1Cc2ccccc2N1C(=O)CSc1nnc(-c2ccccc2)c(-c2ccccc2)n1` (centres undefined) gave Bead autofluor 16388*, 3CLpro inhibitor -1, BoNT-A LC inh2 inconclusive, Anthrax LF inh2 inconclusive, CCHF vOTU inh -14 and BoNT F protease inconclusive.
`NC(=O)N/N=C/c1ccc([N+](=O)[O-])o1` gave Bead autofluor 6424, BoNT-A LC inh2 0, Anthrax LF inh2 4, CCHF vOTU inh 11 and BoNT F protease -1.
`COc1ccccc1-c1nc(S(=O)(=O)c2ccccc2)c(N2CCCCC2)o1` gave Bead autofluor 3613, 3CLpro inhibitor 2, BoNT-A LC inh2 2, Anthrax LF inh2 -11, CCHF vOTU inh 3 and BoNT F protease 5.
O=S(=O)(c1ccc(Br)s1)N1CCC(c2nc3ccccc3o2)CC1 was read as CCHF vOTU inh -4.
FC(F)(F)c1cnc(Sc2nnc(-c3cccs3)n2CC2CCCO2)c(Cl)c1 (centres undefined) was read as Bead autofluor 20185*, 3CLpro inhibitor -2, BoNT-A LC inh2 1, Anthrax LF inh2 0, CCHF vOTU inh -2 and BoNT F protease 1.
Screening O=C(NC1CCCCC1)N(Cc1cc2cc3c(cc2[nH]c1=O)OCCO3)CC1CCCO1 (centres undefined) returned Bead autofluor 18971*, 3CLpro inhibitor 2, BoNT-A LC inh2 inconclusive, Anthrax LF inh2 -8, CCHF vOTU inh -16 and BoNT F protease 2.

Compound activity deposited in PubChem by several laboratories.
